Laboratory results as given in paper PMC4336329 (PLoS ONE, 2015).
The campaign covered roughly 310,000 compounds. About 14,000 (4.5%) showed an effect of 50% or more. Effects have a minus sign here. The full list was thinned out, with strong results kept by preference.

Target: human ether-à-go-go-related gene (hERG) potassium channel (human, UniProt Q12809)
Experiment: primary screen, population patch clamp on CHO cells stably expressing hERG; higher = less effect of the substance
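Further: peak tail current of the secondary pulse compared with the same well before compound.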

Sequence of human ether-à-go-go-related gene (hERG) potassium channel (Q12809 whole entry, looked up): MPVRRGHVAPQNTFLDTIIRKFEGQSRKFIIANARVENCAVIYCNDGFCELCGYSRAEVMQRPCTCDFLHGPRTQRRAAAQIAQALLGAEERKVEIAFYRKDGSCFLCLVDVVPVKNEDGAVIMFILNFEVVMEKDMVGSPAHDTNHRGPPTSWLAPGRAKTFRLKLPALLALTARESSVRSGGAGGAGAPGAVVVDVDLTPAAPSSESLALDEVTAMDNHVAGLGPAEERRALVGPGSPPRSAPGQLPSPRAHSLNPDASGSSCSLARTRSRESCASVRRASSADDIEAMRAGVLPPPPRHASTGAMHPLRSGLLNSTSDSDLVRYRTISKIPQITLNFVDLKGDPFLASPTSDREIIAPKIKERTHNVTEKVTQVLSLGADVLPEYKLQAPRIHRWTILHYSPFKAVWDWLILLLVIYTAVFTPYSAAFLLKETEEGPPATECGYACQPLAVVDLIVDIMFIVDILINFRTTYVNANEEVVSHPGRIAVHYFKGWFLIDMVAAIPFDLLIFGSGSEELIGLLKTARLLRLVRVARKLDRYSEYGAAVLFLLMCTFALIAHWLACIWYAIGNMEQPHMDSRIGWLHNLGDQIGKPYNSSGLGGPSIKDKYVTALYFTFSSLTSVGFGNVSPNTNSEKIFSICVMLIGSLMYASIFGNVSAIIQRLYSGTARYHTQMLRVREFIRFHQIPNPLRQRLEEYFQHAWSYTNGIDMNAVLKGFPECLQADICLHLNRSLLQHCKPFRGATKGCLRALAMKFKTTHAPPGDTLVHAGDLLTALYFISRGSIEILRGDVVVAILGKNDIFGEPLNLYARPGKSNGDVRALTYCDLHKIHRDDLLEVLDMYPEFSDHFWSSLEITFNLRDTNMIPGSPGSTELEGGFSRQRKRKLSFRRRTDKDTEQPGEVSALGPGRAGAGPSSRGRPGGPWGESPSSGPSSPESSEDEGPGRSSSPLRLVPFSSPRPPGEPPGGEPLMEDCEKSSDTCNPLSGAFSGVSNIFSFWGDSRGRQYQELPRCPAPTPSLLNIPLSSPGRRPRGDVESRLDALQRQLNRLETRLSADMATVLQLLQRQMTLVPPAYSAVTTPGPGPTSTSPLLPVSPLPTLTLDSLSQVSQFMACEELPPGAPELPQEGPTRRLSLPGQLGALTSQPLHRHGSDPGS

Structure (SMILES)	hERG current change (%, negative = inhibition) at 10uM [%]
CN(C)CCCN=Cc1c(-c2ccccc2)[nH]n(-c2nc3ccccc3s2)c1=O	-71
Cc1ccc(-c2csc(NC(=O)c3ccccc3Cl)c2C(=O)O)cc1	20.8
CC(C)(C)c1ccc(C(=O)Nc2cccnc2)cc1	-18.7
O=C(c1ccco1)N1CCN(C(=S)Nc2cccc([N+](=O)[O-])c2)CC1	-63.3
CCN(CC)CCn1cnc2c1c(=O)n(CCOC(=O)c1cc(OC)c(OC)c(OC)c1)c(=O)n2C.Cl	-60.3
CCc1ccc2[nH]c3nc(N/N=C/c4ccc(O)cc4O)nnc3c2c1	3.31
CN(C)c1ccc(-c2nnn(CC(=O)Nc3ccccc3N3CCOCC3)n2)cc1	-15.1
COc1ccc(CC2(CO)CCN(Cc3cccc(OC)c3OC)CC2)cc1	-60.5
Cc1ccc2nc(NC(=O)Cn3nc(C)c([N+](=O)[O-])c3C)sc2c1	-23.5
O=C(CNC(=O)c1sc2ccccc2c1Cl)OCc1ccccc1	3.28
Cc1cccc(NC(=O)CSc2nnnn2-c2cccnc2)c1	-6.57
O=C(CN1CCN(c2ccc(O)cc2)CC1)Nc1ccc(-c2ccccc2)cc1	-5.1
CS(=O)(=O)Nc1ccc2c(c1)ncn2CCc1ccccc1	-26.4
COc1ccc(C(=O)NNC(=O)c2ccc(C(C)(C)C)cc2)cc1	4.1
CCOc1ccc(C(=O)NCC(=O)N2CCc3ccccc3C2)cc1OCC	4.5
Cc1ccc(Nc2c([N+](=O)[O-])cc(C(=O)N3CC(=O)Nc4ccccc43)cc2[N+](=O)[O-])c(C)c1	15.2
Cc1ccc2c(c1)c1nc3ccccc3nc1n2CCN1CCOCC1	-62.8
CCn1nc(C)c(CN2CCC(n3nccc3NC(=O)Cc3ccccc3)CC2)c1C	6.57
CCC(=O)Nc1ccc(C(=O)c2ccccc2)cc1	-9.96
Nn1c(SC/C=C/c2ccccc2)nnc1-c1ccncc1	-8.06
COc1ccc(/C=N/NC(=O)c2ccncc2)cc1CN1CCCc2ccccc21	-26.1
CN1CCN(C(=O)c2ccc(OCCOc3ccccc3)cc2)CC1	-9.69
Cc1ccc(C(=O)Cn2c(=N)n(CCN3CCOCC3)c3ccccc32)cc1.[Br-]	-59.9

Structure (SMILES)	hERG current change (%, negative = inhibition) at 10uM [%]
COc1ccc(OC)c(/C=N/NC(=O)CCc2n[nH]c(=O)[nH]c2=O)c1	4.8
COc1ccc(S(=O)(=O)NCc2ccccc2)cc1Br	6.25
Cc1cccc(NC(=O)CN2CCN(CC(=O)NCc3ccc(Cl)cc3Cl)CC2)c1C	-18.2
O=C(c1sc2ccccc2c1Cl)N1CCN(c2ccccc2F)CC1	-1.51
COCCNC(=O)C(c1cccc(OC)c1)N(C(=O)Cn1nnc2ccccc21)c1cccnc1 (stereo not drawn)	7.66
COc1ccc(/C=N/N=C2/NC(=O)C(CC(=O)O)S2)cc1OCc1ccc(Cl)cc1 (stereo not drawn)	-1.97
COc1ccc(C)cc1N(CC(=O)N1CCOCC1)S(C)(=O)=O	21.2
CCOc1ccc(N)c(SSc2cc(OCC)ccc2N)c1	19.3
O=C(NCc1cccnc1)c1cccc2c1C(=O)N(C1CCCCC1)C2	-15.3
COc1ccc(C2(C)NC(=O)N(CC3CCCCC3)C2=O)cc1 (stereo not drawn)	9.8
COC(=O)c1ccccc1S(=O)(=O)N1CCC(C(=O)OC(C)C(=O)Nc2ccc(NC(C)=O)cc2)CC1 (stereo not drawn)	-14.6
CCOC(=O)Cn1cc(C#N)c2ccccc21	15.1
CC1CC(C)CN(C(=S)Nc2ccc(OC(F)F)cc2)C1 (stereo not drawn)	-36.6
O=C(COc1ccccc1)NCc1nnc2c3ccccc3c(-c3ccccc3)nn12	-64.6
CC1Cc2cc(/C(O)=C3/C(=O)C(=O)N(CCCn4ccnc4)C3c3ccc(Br)cc3)ccc2O1 (stereo not drawn)	6.07
CCN(CC)S(=O)(=O)c1ccc2c(c1)nc(SCC(N)=O)n2-c1ccc(OC)cc1	-77.7
O=C1OC(c2ccc(Br)cc2)=N/C1=C\N1CCCCC1	22
O=S(=O)(NCCN1CCCC1)c1ccc(Br)cc1	-8.08
Cc1nc2ccc(S(=O)(=O)NCC(=O)N3CCN(c4ccccc4)CC3)cc2s1	-1.33
CCCCCn1c(SCC(=O)OC)nc2c1c(=O)[nH]c(=O)n2C	-60.7
Cl.O=C(CCN1CCC(c2ccccc2)C1)c1ccccc1 (stereo not drawn)	-35.8
COc1ccc(C(=O)CCc2ccc(OC)c(OC)c2)cc1	-10.3
